The record followed here is PubChem BioAssay AID651784 (National Center for Advancing Translational Sciences (NCATS), 2012).

Inconclusive results are not listed. The source made the active and inactive calls. The call rests on the fitted dose curve; in most records, active means well fitted inhibition curve with a large enough effect; inconclusive means small, poorly fitted or top-dose-only effect; inactive means no such curve, though single readings can be large or run the other way.
Potency means the concentration at half of the fitted maximal effect.

The assay is described as follows: Acumen qHTS Assay for Inhibitors of the mTORC1 Signaling Pathway in MEF (Tsc2-/-, p53-/-) Cells: Hit Validation.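 Further: phospho-rpS6 Ser235/236 immunofluorescence normalized to propidium iodide cell count; nearly all actives have a fitted effect of over 65% in size.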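 On activity change, negative = inhibition: cells exposed to compound for 24 hours; plate controls were DMSO for no effect and 7.5 nM rapamycin control for full effect.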 Conditions: Acumen imaging; activity change, negative = inhibition: at 37.3 µM (top of the series).
`CC1CCN(S(=O)(=O)c2ccc(C(=O)Nc3sc4c(c3C(N)=O)CC(C)(C)NC4(C)C)cc2)CC1`: the activity change, negative = inhibition is -107%. As to `COc1ccc(Cl)cc1S(=O)(=O)NCc1ccc2c(c1)CCN2C(=O)c1cccc(C)c1`, the activity change, negative = inhibition was -22.6%. Still for that read-out and setting: with `COc1ccc(CNC(=O)Cn2c(SCC(=O)Nc3ccc(C)c(C)c3)nc3ccccc32)cc1` the figure was -79.6%. On to `CCCCS(=O)(=O)c1oc(-c2cccs2)nc1S(=O)(=O)c1ccc(F)cc1`, for which the Potency is 3.69 µM (active).

For the molecule `CCCCC1CCC(C(=O)N2CC(=O)Nc3ccc(Cl)cc3C2c2ccc(F)cc2)CC1` (stereo not drawn), the activity change, negative = inhibition was -41.1%. Take `CCOC(=O)Cn1c(=O)c2c(nc(N3CCOCC3)n2Cc2ccccc2)n(C)c1=O`: the Potency was 2.93 µM (active).

`CCCCCn1c(=N)n(CC(O)COc2cccc(C)c2)c2ccccc21` (stereo not drawn): the Potency was 5.85 µM (active). On to `CCC1CCc2nc3sc(C(=O)Nc4cccc(F)c4)c(N)c3cc2C1` (stereo not drawn), for which the Potency is 5.21 µM (active). Consider `CCN1CCOC(=O)C1CC(=O)Nc1cc(Cl)ccc1C` (stereo not drawn), for which the activity change, negative = inhibition was -93.4%. Consider `COc1ccc(C2Sc3ccccc3NC3=C2C(=O)c2ccccc23)c(OC)c1OC` (stereo not drawn), for which the activity change, negative = inhibition was -65.9%. The same measure, in the same setting: with `Cc1cccc(N(C)S(=O)(=O)c2ccc(-c3cc(C)no3)s2)c1` the figure was -13.9%. Still for that read-out and setting: with `Cc1cccc(CS(=O)(=O)c2ncc(Cl)c(C(=O)NCc3ccccc3)n2)c1` the figure was -111%. Still for that read-out and setting: with `c1ccc(N2CCN(c3ncnc4[nH]ncc34)CC2)cc1` the figure was 6.17%; with `CCCN1C(=O)C(Cc2nc3ccccc3c(=O)n2CC)c2ccccc21` (stereo not drawn), -1.87%. Regarding `Cc1ccc(-c2csc(-c3cc4c([nH]c3=O)CC(c3ccccc3)CC4=O)n2)cc1` (stereo not drawn), the Potency is 0.927 µM (active). In the case of `CCC1CN(C(=O)NCc2ccc(F)cc2)c2cc(C)ccc2O1` (stereo not drawn), the activity change, negative = inhibition came out at 0.784%.

As for `CCOC(=O)N1CCN(Cc2nc3cc(NC(=O)c4ccccc4OC)ccc3n2C(C)C)CC1`, the activity change, negative = inhibition was -28.8%. On the same count and under the same terms, the same measure for `COc1cc(NC(=O)CSc2ccc(-c3ccccn3)nn2)cc(OC)c1`: -6.23%. For the molecule `CC(=O)C1=C(c2ccccc2)N(C(C)=O)n2c(nnc2C2CCCCC2)S1`, the Potency is 7.36 µM (active). On the same count and under the same terms, with `CCC1CCc2nc3sc(C(=O)Nc4ccc(C)cc4)c(N)c3cc2C1` (stereo not drawn) the figure was 8.26 µM (active). In the case of `COc1ccccc1C(=O)Nc1ccc2nc(N3CCC(C)CC3)cc(C)c2c1`, the activity change, negative = inhibition is -19.9%. On the same count and under the same terms, the same measure for `CCOc1cc(CNc2ccc(O)cc2)cc(Cl)c1OCc1ccccc1`: -9.52%. For the molecule `CCC(C)S(=O)(=O)c1oc(-c2ccc(F)cc2)nc1S(=O)(=O)c1ccc(F)cc1` (stereo not drawn), the Potency is 1.31 µM (active). With `Cc1nn(CCCC(=O)NCc2cccc(Cl)c2)c(=O)c2c1sc1ccccc12`, the activity change, negative = inhibition is -2.73%. Take `COc1ccc(-c2nnc(SCC(=O)NCc3ccccc3)nc2-c2ccc(OC)c(OC)c2)cc1OC`: the Potency was 18.5 µM (active). Turning to `Cc1cc(C)cc(OCC(=O)Nc2cccc(-c3nc4ccccc4[nH]3)c2)c1`, the activity change, negative = inhibition was -6.64%. Still for that read-out and setting: with `CCN1CCOC(=O)C1CC(=O)Nc1cccc(OC)c1` (stereo not drawn) the figure was -21.3%; with `CCOc1ccccc1NC(=O)Cn1c(=O)n(CCC(=O)NCc2ccc3c(c2)OCO3)c(=O)c2ccccc21`, -23.6%. Consider `CCCS(=O)(=O)c1ncc(Cl)c(C(=O)Nc2c(C(=O)Nc3ccccc3)oc3ccccc23)n1`, for which the Potency is 0.585 µM (active).

As for `CCN(CC)CCn1c(=N)n(CCOc2ccccc2Cl)c2ccccc21`, the activity change, negative = inhibition was -149%.

On to `Cc1cccc(-n2cnc3cc(C(=O)NC4CCCCCC4)ccc32)c1`, for which the Potency is 18.5 µM (active). Take `CS(=O)(=O)N(CC(=O)NCCc1ccccc1)c1cc(C(F)(F)F)ccc1Cl`: the activity change, negative = inhibition came out at 30.3%. For the molecule `Brc1ccc(Nc2c3c(nc4nncn24)CCC3)cc1`, the activity change, negative = inhibition amounted to 7.81%.

On to `CN(Cc1ccccc1)C(=O)CSc1c2c(nc3ccc(Cl)cc13)CCCC2`, for which the activity change, negative = inhibition is 9.63%. On to `O=C(CS(=O)(=O)c1cccc2nsnc12)NCc1ccc(Cl)cc1`, for which the activity change, negative = inhibition was found to be 10.4%. On the same count and under the same terms, the same measure for `CC(=O)Nc1ccc2nc(-c3cc(C)ccc3C)[nH]c2c1`: -21.9%. `COc1ccc(CCNC(=O)C(C)n2nc(C)c3sc4ccccc4c3c2=O)c(OC)c1` (stereo not drawn): the activity change, negative = inhibition was -17.7%.

Regarding `COc1ccc(C(=O)N2CCN(C(=O)COc3ccc(Br)cc3)CC2)cc1OC`, the activity change, negative = inhibition is -17.7%.
